From PubChem
ELG1 DNA repair – ELG1-dependent DNA repair inhibition; HEK293T ELG1-luciferase reporter, luminescence, 16 h; DNA damage induced by 5-fluorouridine; Potency, µM (doses to about 46.1 µM), hits mostly inhibitors; 330,000 compounds, 2.3% hits; AID 504467; note: nearly all actives have a fitted effect of over 55% in size
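Cells (2,000 per well) received 5-fluorouridine plus test compound or DMSO and were incubated 16 hr at 37 °C, 5% CO2. Luciferase activity was read by luminescence 30 min after ONE-Glo addition; signal suppression marked inhibition of damage-induced ELG1 function.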
TDP1 cell CPT – growth inhibition of DT40 Tdp1-/-;hTDP1 cells with camptothecin (screen for TDP1 inhibitors); chicken DT40 Tdp1-/-;hTDP1 cells + 20 nM CPT, ATP luminescence, 48 h; Potency, µM (series often up to 46.2 µM), usual class: inhibitors; 420,000 compounds, 12% hits; AID 686979; note: nearly all actives have a fitted effect of over 55% in size
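Chicken DT40 Tdp1-/- cells complemented with human TDP1, 400 cells/well, exposed to compounds plus 20 nM camptothecin for at least 48 h at 37 C; viability read as ATP content by CellTiter-Glo luminescence.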
DT40 TDP1 no CPT – qHTS for Inhibitors of human tyrosyl-DNA phosphodiesterase 1 (TDP1): qHTS in cells in absence of CPT | DT40 Tdp1-/- hTDP1 cells, no CPT, ATP luminescence, 48 h | Potency, µM (titrated, usually from 46.2 µM), most hits filed as inhibitors | 420,000 compounds, 15% hits; note: nearly all actives have a fitted effect of over 55% in size
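Camptothecin absent (DMSO only). Human TDP1-complemented DT40 knockout cells, 400 cells/well, 37 °C for minimum 48 hr; ATP measured via CellTiter-Glo, 30 min dark incubation, luminescence.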
HT1080 IDH1KD tx – kills HT-1080 cells with IDH1 knockdown | HT-1080 IDH1 knockdown viability, ATP luminescence, 48 h | Potency, µM (titrated, usually from 46.1 µM), most hits filed as cytotoxic | 360,000 compounds, 2% hits | AID 686971
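Viability of IDH1-knockdown HT-1080 fibrosarcoma cells was assessed by CellTiter-Glo after 48 h at 37 °C with titrated compound; concentration-effect curves were classified by fit quality and response size.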
HT1080-NT tox – kills 2HG-producing HT-1080-NT fibrosarcoma cells; HT-1080-NT fibrosarcoma viability, CellTiter-Glo ATP luminescence, 48 h; Potency, µM (doses to about 46.1 µM), hits mostly cytotoxic; 360,000 compounds, 1.6% hits; AID 686970;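 note: NT is the 2HG producing partner of a matched IDH1 knockdown line; nearly all actives have a fitted effect of over 55% in size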
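Read-out is CellTiter-Glo luminescence after 10 minutes at room temperature, following 48 hours' compound treatment of HT-1080-NT cells (750 cells/well, RPMI, 5% FBS, 37 degrees C).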
IL1B secr inh – blocks inflammasome-driven IL-1 beta release; 360,000 compounds, 4.7% hits; THP-1 LPS/ATP IL-1B secretion, AlphaLISA, 16 h; active compounds read low; AID 743279; activity change, % at 57.5 µM; in the data active = activity change below about -50%; inconclusive = mostly about -30% to -49%
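Secreted IL-1B measured by AlphaLISA bead assay after 16 h compound exposure of THP-1 cells; compounds (final up to 57.5 uM) added 1 h before LPS (250 ng/mL) and ATP (1.25 mM) stimulation; lower signal means less secretion.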
Of the large screens only hits and unclear results are named; the others gave an inactive call. Sampled rows, rich in hits. Any-hit rate of the full collection: about 19%. Unless noted, calls come from the whole dose curve; as a rule, active = well fitted curve in the direction sought with a large enough effect; inconclusive = small, poorly fitted or top-dose-only effect, or another doubt; inactive = no such curve, though single readings can be large; an effect the other way counts as inactive or inconclusive.

O=C(CBr)c1ccc(Oc2ccc(C(=O)C[n+]3cccc(Br)c3)cc2)cc1	TDP1 cell CPT inconclusive, DT40 TDP1 no CPT 15.8µM (no result: ELG1 DNA repair, HT1080 IDH1KD tx, HT1080-NT tox, IL1B secr inh)
Cc1ccccc1CSc1nnc2[nH]c(=O)cc(-c3ccccc3)n12	none (no result: ELG1 DNA repair, HT1080 IDH1KD tx, HT1080-NT tox, IL1B secr inh)
CCN1C(C(=O)c2ccccc2)=C(OC(=O)c2ccc(Cl)cc2)c2ccccc2S1(=O)=O	TDP1 cell CPT inconclusive, DT40 TDP1 no CPT 23µM (no result: ELG1 DNA repair, HT1080 IDH1KD tx, HT1080-NT tox, IL1B secr inh)
CCC(C)Oc1nc(C)cc(C)c1S(=O)(=O)c1ccccc1C (stereo unspecified)	TDP1 cell CPT inconclusive, DT40 TDP1 no CPT 16.4µM
Cc1ccc(CNC(=S)Nc2ccc(C)c([N+](=O)[O-])c2)cc1	TDP1 cell CPT 23µM, DT40 TDP1 no CPT 15µM
C[C@]12c3[nH]c4ccccc4c3CCN1C(=O)C(CC(=O)NCC13CC4CC(CC(C4)C1)C3)C[C@@H]2C(=O)N1CCOCC1 (stereo partly specified)	TDP1 cell CPT 16µM, DT40 TDP1 no CPT 23µM
S=C1SCN(Cc2cccnc2)CN1Cc1cccnc1	ELG1 DNA repair 23.1µM, TDP1 cell CPT 0.82µM, DT40 TDP1 no CPT 0.82µM, HT1080 IDH1KD tx 6.51µM, HT1080-NT tox 7.31µM (no result: IL1B secr inh)
Cc1ccc(C(=O)Nc2nc(=O)n(C(=O)CC(C)C)s2)cc1	none
O=C(CCCCn1c(=O)c2ccccc2n(Cc2ccc(F)cc2)c1=O)NCc1ccco1	ELG1 DNA repair inconclusive, TDP1 cell CPT 16.4µM, DT40 TDP1 no CPT 14.6µM, HT1080-NT tox 18.4µM
Cc1cc(-n2c(SCc3ccccc3F)nc3n[nH]c(C)c3c2=N)ccc1Cl	TDP1 cell CPT inconclusive, DT40 TDP1 no CPT inconclusive, HT1080 IDH1KD tx 21µM, HT1080-NT tox inconclusive
Nc1ncnc2c1ncn2[C@@H]1O[C@H](CNC(=O)[C@H](N)Cc2cscn2)[C@@H](O)[C@H]1O	none
C/C=C1\NC(=O)[C@H]2CSSCC/C=C/[C@H](CC(=O)N[C@H](C(C)C)C(=O)N2)OC(=O)C(C(C)C)NC1=O (stereo partly specified)	TDP1 cell CPT 0.0015µM, DT40 TDP1 no CPT 0.0013µM (no result: ELG1 DNA repair, HT1080 IDH1KD tx, HT1080-NT tox, IL1B secr inh)
COc1ccc(CC(=O)Nc2ccc3nc(Nc4cccc(Cl)c4)cc(C)c3c2)cc1OC	TDP1 cell CPT 18µM, DT40 TDP1 no CPT 16µM (no result: ELG1 DNA repair, HT1080 IDH1KD tx, HT1080-NT tox, IL1B secr inh)
COc1cc([C@H]2OC[C@H]3[C@@H]2CO[C@@H]3c2ccc(O[C@H]3O[C@H](CO)[C@@H](O)[C@H](O)[C@H]3O)c(OC)c2)ccc1O[C@@H]1O[C@H](CO)[C@@H](O)[C@H](O)[C@H]1O	ELG1 DNA repair inconclusive
COc1ccc(NC(=O)C2Cc3c(-c4cccc(C(N)=O)c4)ccnc3O2)cc1 (stereo unspecified)	TDP1 cell CPT 5.8µM, DT40 TDP1 no CPT 3.7µM, HT1080 IDH1KD tx 15µM, HT1080-NT tox 12µM (no result: ELG1 DNA repair)
COc1ccccc1Cc1nc2ccccc2[nH]c1=O	none (no result: ELG1 DNA repair, HT1080 IDH1KD tx, HT1080-NT tox, IL1B secr inh)
Cc1c(C(=O)N(C)CCC#N)oc2ccc(S(=O)(=O)N3CC(C)CC(C)C3)cc12 (stereo unspecified)	ELG1 DNA repair 7.3µM, TDP1 cell CPT inconclusive, IL1B secr inh inconclusive
CC12CCC(=O)C=C1CCC1C2C(=O)CC2(C)C1CCC2(O)C(=O)CO (stereo unspecified)	none
Cc1cccc(OCC(=O)Nc2ccccc2N2CCN(C(=O)C(C)C)CC2)c1C	TDP1 cell CPT 20.6µM, DT40 TDP1 no CPT inconclusive
CC(C)CC(=O)n1sc(NC(=O)c2ccccc2)nc1=O	ELG1 DNA repair inconclusive, TDP1 cell CPT 14.6µM, DT40 TDP1 no CPT 20.6µM, IL1B secr inh inconclusive
C=C1CCN(c2ccc(C(=O)NCc3ccc(OC)cc3)cc2[N+](=O)[O-])CC1	TDP1 cell CPT 21µM, DT40 TDP1 no CPT inconclusive, IL1B secr inh -75 (no result: ELG1 DNA repair)
Cc1cccc(C)c1NC(=S)NCCc1ccccn1	none
CC[C@]1(c2ncc[nH]2)Cc2ccccc2O1	TDP1 cell CPT inconclusive, DT40 TDP1 no CPT 24µM (no result: ELG1 DNA repair, HT1080 IDH1KD tx, HT1080-NT tox, IL1B secr inh)
COc1ccc(C(=O)NCCNc2ccc([N+](=O)[O-])cc2)cc1	DT40 TDP1 no CPT inconclusive
CCOC(=O)C[n+]1cccc(Br)c1	none (no result: ELG1 DNA repair, HT1080 IDH1KD tx, HT1080-NT tox, IL1B secr inh)
CC[C@]12c3[nH]c4cc(-c5ccco5)ccc4c3CCN1C(=O)[C@@H](CC(=O)NCc1ccco1)C[C@@H]2C(=O)N1CCN(C(=O)c2ccco2)CC1	ELG1 DNA repair inconclusive, TDP1 cell CPT inconclusive, DT40 TDP1 no CPT inconclusive
